Molecules are shown by their SMILES. Results filed as inconclusive are left out. Unmarked numbers belong to inactive results. The call rests on the fitted dose curve; in most records, active means well fitted cell-killing curve with a large enough effect; inconclusive means small, poorly fitted or top-dose-only effect; inactive means flat fitted curve, though single readings scatter.

This test in a line: Cell Viability - Mesenchymal (AID 546).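 Further: cells exposed to compound for 40 hours before reading; 0% = DMSO only and -100% = 100 µM tamoxifen.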 To be noted: mesenchymal cells viability, qHTS; series mostly up to 91.7 µM; activity change, negative = cytotoxicity: at the top concentration. The source says:
NIH Chemical Genomics Center [NCGC]
NIH Molecular Libraries Screening Centers Network [MLSCN]
National Institutes of Environmental Health Sciences [NIEHS]
National Toxicology Program [NTP]
We have developed a 1536-well cell-based assay for quantitative high throughput screening (qHTS) against a number of cell lines to determine in vitro cytotoxicity of small molecules. This particular assay uses the kidney mesenchymal cell line which is derived from normal human renal glomeruli.
NCGC Assay Protocol Summary:
The CellTiter-Glo luminescent cell viability assay (Promega) is a homogeneous method to measure the number of viable cells in culture. The end point readout of this assay is based on quantitation of intracellular ATP, an indicator of metabolic activity, using the luciferase reaction. Luciferase catalyzes the oxidation of beetle Luciferin to oxyluciferin and light in the presence of ATP. The luminescent signal is proportional to amount of ATP present.
Using the CellTiter-Glo luminescent cell viability assay, the amount of cellular ATP was measured in the kidney mesenchymal cell line with complete culture medium following compound treatment for 40 hours. The assay was performed in opaque white Kalypsys 1536-well plates. In the screen, tamoxifen and doxorubicin were used as positive controls. Library compounds were measured for their ability to cause acute toxicity in the cell line, as reflected by a decrease in intracellular ATP levels, in a concentration-dependent manner. […] AC50 values were determined from concentration-response data modeled with the standard Hill equation.
qHTS protocol for CellTiter Glo kidney mesenchymal cells cellular assay
[Step] [Parameter] [Value] [Description]
1. Reagent; 5 uL; 1000 kidney mesenchymal cells/well
2. Time; 5 hr; 37 °C incubation
4. Controls; 23 nL; Tamoxifen 0.34 uM to 100 uM & Doxorubicin 0.02 nM to 100 uM
5. Time; 40 hr; 37 °C incubation
6. Reagent; 5 uL; CellTiter Glo reagent
7. Time; 20 min; Room Temperature
8. Detection; Luminescence; Viewlux plate reader
Keywords: cell viability, cytotoxicity, Kidney mesenchymal cell line, luminescence, NTPHTS, NTPHTS_NCGC, NIEHS, EPA, DSSTox, MLSMR, MLSCN, NIH Roadmap, qHTS, NCGC
A general note: qHTS replaces the single test concentration by a dilution series.
Turning to `Cc1ccc(OP(=O)(Oc2ccc(C)cc2)Oc2ccc(C)cc2)cc1`, the “activity change, negative = cytotoxicity” value was 7.77%.

As to `[O-][Cl+]O`, the “activity change, negative = cytotoxicity” value is 8.05%.

Regarding `C=C(Cl)CSC(=S)N(CC)CC`, the “activity change, negative = cytotoxicity” value was 5.63%.

For `CC(Cl)(Cl)Cl`, the “activity change, negative = cytotoxicity” value was -1.77%.

For the compound `CCCCCC[N+](=O)[O-]`, the “activity change, negative = cytotoxicity” value was 4.38%.

Regarding `CCNCC`, the “activity change, negative = cytotoxicity” value was 4.54%.

For `CN(C)c1ccc(N=Nc2ccccc2)cc1`, the “activity change, negative = cytotoxicity” value is -21.5%.

Regarding `O=Cc1ccc2c(c1)OCO2`, the “activity change, negative = cytotoxicity” value is 3.67%.

Consider `CN(C)c1ccccc1`, for which the “activity change, negative = cytotoxicity” value was -6.13%.

With `O=Cc1ccc(Cl)cc1Cl`, the “activity change, negative = cytotoxicity” value is 9.95%.

On to `Clc1cccc(Cl)c1Cl`, for which the “activity change, negative = cytotoxicity” value is 2.34%.

Regarding `CCCCC(=O)Cl`, the “activity change, negative = cytotoxicity” value was 5.24%.

Take `CCCCCc1cc(O)cc(O)c1`: the “activity change, negative = cytotoxicity” value is -5.35%.

As for `CN(C)C(=O)Nc1cccc(C(F)(F)F)c1`, the “activity change, negative = cytotoxicity” value was 2.07%.

As for `[O-][Cl+2]([O-])O`, the “activity change, negative = cytotoxicity” value is 9.05%.

For the compound `Cc1cc(-c2ccc(N)c(C)c2)ccc1N`, the “activity change, negative = cytotoxicity” value is -22.5%.

As for `OCC(Cl)CCl` (stereo not given), the “activity change, negative = cytotoxicity” value was 5.44%.

Turning to `Clc1cccc(Cl)c1`, the “activity change, negative = cytotoxicity” value is 8.17%.

Turning to `ClCC(Br)CBr` (stereo not given), the “activity change, negative = cytotoxicity” value was 10.6%.

For the compound `OCCCCO`, the “activity change, negative = cytotoxicity” value is -0.0483%.

`O=[N+]([O-])c1cccc2c([N+](=O)[O-])cccc12`: the “activity change, negative = cytotoxicity” value was 3.98%.

Consider `CC(C)[N+](=O)[O-]`, for which the “activity change, negative = cytotoxicity” value was 8.73%.

Take `Cl/C=C/CCl`: the “activity change, negative = cytotoxicity” value was -3.83%.

With `C=CC(=O)OCC(CC)CCCC` (stereo not given), the “activity change, negative = cytotoxicity” value was 1.42%.

Turning to `CC1CC(=O)O1` (stereo not given), the “activity change, negative = cytotoxicity” value is 9.38%.

As for `ClC(Cl)Br`, the “activity change, negative = cytotoxicity” value is -0.164%.

Consider `CCN(N=O)C(N)=O`, for which the “activity change, negative = cytotoxicity” value was -0.983%.

Take `ClCCOCOCCCl`: the “activity change, negative = cytotoxicity” value was 5.39%.

For `ClCc1ccccn1`, the “activity change, negative = cytotoxicity” value is 6.04%.

As to `BrC(Br)Br`, the “activity change, negative = cytotoxicity” value is -4.95%.

As to `CCOC(=O)C1OC1(C)c1ccccc1` (stereo not given), the “activity change, negative = cytotoxicity” value is 0.343%.

In the case of `CN(C)c1ccc(N)cc1`, the “activity change, negative = cytotoxicity” value is -28.3%.

For `O=C(Cl)OCc1ccccc1`, the “activity change, negative = cytotoxicity” value is 9.11%.

`CC(Cl)CCl` (stereo not given): the “activity change, negative = cytotoxicity” value is 12.1%.

`O=[N+]([O-])c1ccc2c3c(cccc13)CC2`: the “activity change, negative = cytotoxicity” value was 0.333%.

With `CC(C)OS(C)(=O)=O`, the “activity change, negative = cytotoxicity” value is -2.37%.

As for `O=S(=O)(Cl)c1ccccc1`, the “activity change, negative = cytotoxicity” value is -2.07%.

As to `C[N+](=O)[O-]`, the “activity change, negative = cytotoxicity” value was 7.69%.

In the case of `OCCBr`, the “activity change, negative = cytotoxicity” value was -1.79%.

On to `O=[N+]([O-])CCO`, for which the “activity change, negative = cytotoxicity” value was 3.57%.

The values are drawn from PubChem BioAssay (NCATS).
